This is an account of results in PubChem BioAssay AID1345085 (National Center for Advancing Translational Sciences (NCATS), 2018).

Results filed as inconclusive are left out. Unmarked numbers belong to inactive results. Activity calls are given as the source filed them. The call rests on the fitted dose curve; in most records, active means well fitted cell-killing curve with a large enough effect; inconclusive means small, poorly fitted or top-dose-only effect, or effect the other way; inactive means no such curve, though single readings can be large or run the other way.
On the % scale 0 is the no-effect control and ±100 the full control effect; potency means the concentration at half of the fitted maximal effect.

For this assay, the system named is SW626. Briefly: Confirmatory qHTS for gynecologic anti-cancer compounds from libraries of approved drugs and bioactive compounds. Further: nearly all actives have a fitted effect of over 55% in size. As to conditions: gynecologic cancer cell panel viability, ATPlite luminescence, 48 h; series mostly up to 57.6 µM. The procedure, abridged: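 ATPlite luminescence read-out of cell viability; IC50 from 11-point 1:3 titrations, 57.5 uM to 0.977 nM, 48 h compound exposure at 37 C, 5% CO2. Cells seeded at 1,000/well 16 h before dosing.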
For `CC(C)Oc1ccc(C(=O)NC(CNC(=O)CN(C)C)Cc2ccc(-c3cn4cccc(C(C)O)c4n3)cc2)cc1Cl` (stereo not given), the Potency result was “inactive”.

In the case of `CCc1nc(C(N)=O)c(Nc2ccc(N3CCC(N4CCN(C)CC4)CC3)c(OC)c2)nc1NC1CCOCC1`, the Potency is 3.78 µM (active).

Consider `Cc1cncc2cccc(S(=O)(=O)N3CCCN(C(=O)CN)C[C@@H]3C)c12`, for which the Potency result was “inactive”.

With `O=C(c1ccc(/C=C/c2n[nH]c3ccccc23)cc1)N1CCNCC1`, the Potency is 15.3 µM (active).

Regarding `O=C1N(c2ccccc2)c2ccccc2C1(Cc1ccncc1)Cc1ccncc1`, the Potency result was “inactive”.

Regarding `COc1cc(C(=O)N2CCC(N3CCN(C)CC3)CC2)ccc1Nc1ncc2c(n1)N(C)c1ccccc1C(=O)N2C`, the Potency is 7.69 µM (active).

Consider `Cc1cc(CN2CCN(c3c(Br)cnc4nc(-c5ccc(N6CCN(C)CC6)cc5)[nH]c34)CC2)no1`, for which the Potency is 24.3 µM (active).

Take `COCCOc1nc(-c2ccc(Cl)c(Cl)c2)n(-c2ccc(NC(=O)CCl)cc2)n1`: the Potency was 6.11 µM (active).

`CCN(CC)CCCC(C)Nc1ccnc2cc(Cl)ccc12` (stereo not given): the Potency entry is “inactive”.

With `O=c1c2ccccc2nc2n1CCc1c-2[nH]c2ccccc12`, the Potency entry is “inactive”.

For `CN(C)C(CCOc1cccc2ccccc12)c1ccccc1` (stereo not given), the Potency result is “inactive”.

Consider `Cc1cc(SCc2sc(-c3ccc(C(F)(F)F)cc3)nc2C)ccc1OCC(=O)O`, for which the Potency entry was “inactive”.

Take `O=C(O)C1(Cc2cccc(Nc3nccs3)n2)CCC(Oc2cccc(Cl)c2F)CC1` (stereo not given): the Potency result was “inactive”.

As to `CCCc1nn(C)c2c(=O)[nH]c(-c3cc(S(=O)(=O)N4CCN(C)CC4)ccc3OCC)nc12`, the Potency result is “inactive”.

For `CCN1CCN(Cc2ccc(-c3cc4c(NC(C)c5ccccc5)ncnc4[nH]3)cc2)CC1` (stereo not given), the Potency is 27.3 µM (active).

Regarding `CNCc1ccc(-c2[nH]c3cc(F)cc4c3c2CCNC4=O)cc1`, the Potency entry is “inactive”.

With `CN(C)C1CCN(C(=O)c2ccc(NC(=O)Nc3nc(N4CCOCC4)nc(N4CCOCC4)n3)cc2)CC1`, the Potency is 0.685 µM (active).

Consider `CN(NC(=O)CC(=O)NN(C)C(=S)c1ccccc1)C(=S)c1ccccc1`, for which the Potency is 0.0968 µM (active).

Take `CC[C@@]1(O)C(=O)OCc2c1cc1n(c2=O)Cc2c-1nc1ccccc1c2/C=N/OC(C)(C)C`: the Potency was 0.217 µM (active).

For `COc1ccccc1N1CCN(CC(O)COc2cccc3ccccc23)CC1` (stereo not given), the Potency result is “inactive”.

In the case of `CCCCc1oc2ccccc2c1C(=O)c1cc(I)c(OCCN(CC)CC)c(I)c1`, the Potency is 79.4 µM (active).

As for `CS(=O)(=O)c1ccc(C(=O)Nc2ccc(Cl)c(-c3ccccn3)c2)c(Cl)c1`, the Potency entry is “inactive”.

As to `Nc1ccc(-c2ccc3ncc4ccc(=O)n(-c5cccc(C(F)(F)F)c5)c4c3c2)cn1`, the Potency is 6.11 µM (active).

For the molecule `CCCCN(CCCC)CC(O)c1cc(Cl)cc2c1-c1ccc(Cl)cc1/C2=C/c1ccc(Cl)cc1` (stereo not given), the Potency entry is “inactive”.

On to `Nc1ccccc1NC(=O)c1ccc(CNC(=O)OCc2cccnc2)cc1`, for which the Potency was 3.06 µM (active).

Regarding `CC[C@H](Nc1ncnc2nc[nH]c12)c1nc2cccc(F)c2c(=O)n1-c1ccccc1`, the activity change, negative = viability loss was -5.07% [at 10.7 µM].

For the molecule `Cn1cnc2c(F)c(Nc3ccc(Br)cc3Cl)c(C(=O)NOCCO)cc21`, the Potency was 2.73 µM (active).

As to `NC(=O)c1cnc(-c2ccc(C3(N)CCC3)cc2)c(-c2ccccc2)c1`, the Potency is 24.3 µM (active).

Regarding `Cc1ccc(C(=O)N(CCCN)C(c2nc3cc(Cl)ccc3c(=O)n2Cc2ccccc2)C(C)C)cc1` (stereo not given), the Potency is 9.68 µM (active).

Regarding `Cc1cc(Nc2nc(N[C@@H](C)c3ccc(F)cc3)c(C#N)cc2F)n[nH]1`, the Potency was 5.44 µM (active).
